In PubChem BioAssay AID431 (Sanford-Burnham Center for Chemical Genomics, 2006) one finds cytotoxicity data, which are given here for 92 molecules.

Hit rate of the full screen: of about 63,000 compounds, about 1,100 (1.7%) were called active. The sample as a whole holds a higher share of actives than the screen did. Results with a measured potency or affinity are listed apart. Values without a mark were called inactive.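 The calls were made as follows: active = compounds whose percent cytotoxicity in the single-dose primary screen, scaled between solvent and toxic-drug controls, exceeds 50; inactive = the rest.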

The test in a line: cytotoxicity in KRAS-transformed pancreatic duct cells, primary screen, cell-based, fluorescence, HTS (AID 431).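 Also: 0% = DMSO solvent wells and 100% = doxorubicin-treated wells.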 The note with it: HPDE-C7K KRASV12 cells, Alamar Blue viability, 48 h; at 10 µM; stronger effect = higher value.
`CCOc1c(OC)cccc1C1CC(=O)Nc2cc3c(cc21)OCCO3` (configuration not stated): the cytotoxicity is 8.9%.

Take `O=C(Nc1c(C(=O)NCc2ccco2)cnn1-c1ccccc1)c1cccc(F)c1`: the cytotoxicity was 7.2%. For `CCS(=O)(=O)c1nnnn1-c1ccccc1S(C)(=O)=O`, the cytotoxicity was 36.8%. For `Cc1cccc(OCC(=O)Nc2cc(C)ccc2O)c1` the value was -1.5%; for `CCN1C(=O)CS/C1=N\c1nccs1`, -4.6%; for `O=C(NCC1CCCO1)C1C2C=CC3(CN(Cc4cccs4)C(=O)C13)O2` (configuration not stated), -19.1%. Take `COc1cccc(OC)c1OCCCSc1nc(C)cc(=O)[nH]1`: the cytotoxicity is 6.8%. The value for `COCCN(C(=O)CCC(=O)Nc1cccnc1)C(C(=O)NC1CCCCC1)c1ccccc1` (configuration not stated) was -2.1%; that for `COc1ccc(CCn2c(-n3nc(C)cc3C)nc3c2c(=O)[nH]c(=O)n3C)cc1` was 52.6% (active); that for `CC(C)N1CC=C2C(C#N)=C(N)C(C#N)(C#N)C(c3ccccc3)C2C1` (configuration not stated) was 27.9%. For `C=CCn1c(O)c(C2=c3ccccc3=NC2=O)s/c1=N/c1nccs1` the value was -2.3%; for `CCOc1ccc(NS(=O)(=O)c2cc(Cl)ccc2OC)cc1`, -5.4%; for `COC(=O)c1cc(NC(=O)C2CC=CCC2C(=O)O)cc(C(=O)OC)c1` (configuration not stated), -9.5%. For `CCOC(=O)c1cc2c(=O)n3cccc(C)c3nc2n(C)c1=N` the value was 58.1% (active); for `O=C(Oc1cccc2c(OC(=O)N3CCOCC3)cccc12)N1CCOCC1`, 6.1%.

For the molecule `CCOC(=O)N1CCC(NC(=O)C2=C(C)C(=O)OC23CCC(C)CC3)CC1` (configuration not stated), the cytotoxicity was -10.3%. The value for `CCOC(=O)C1CCCN(C(=O)c2cccs2)C1` (configuration not stated) was 2.4%; that for `O=C(c1ccc(COc2ccccc2Cl)o1)N1CCN(c2ccccc2)CC1` was 24%. As for `Clc1ccccc1Cn1nnc2c(Nc3ccccc3)ncnc21`, the cytotoxicity is -4.9%. For `O=C(Nc1ccc(N2CCOCC2)c(Cl)c1)c1c(F)c(F)c(F)c(F)c1F` the value was 64.4% (active); for `Cc1ccccc1-n1c(C)nnc1SCC(=O)NCC1CCCO1` (configuration not stated), -1.6%. The value for `COc1cccc(NC(=O)C2CCCN(S(=O)(=O)c3cccc4cccnc34)C2)c1` (configuration not stated) was 20.1%; that for `O=C(OCc1nc2ccccc2s1)c1cccc(S(=O)(=O)N2CCOCC2)c1` was 4.7%; that for `CC(C)C(c1nnnn1C1CCCC1)N1CCc2ccccc21` (configuration not stated) was -8.4%. The value for `CC1CC(c2ccccc2)n2nc(NC(=O)CCc3ccccc3)nc2N1` (configuration not stated) was 3.9%; that for `Cn1c(=O)c2c(nc(CN3CCN(c4ccc(F)cc4)CC3)n2CCN2CCOCC2)n(C)c1=O` was -4.6%; that for `O=C(Cn1c(=O)n2ncnc2c2c3c(sc21)CCCC3)c1ccccc1` was -20.6%. As to `COc1cccc(C2=CC(c3ccc(N(C)C)cc3)n3nnnc3N2)c1` (configuration not stated), the cytotoxicity is -3.6%. For `O=C(O)CCN1C(=O)C2C3C=CC(C3)C2C1=O` (configuration not stated) the value was 4.7%. The value for `CCN(CC)c1ccc(NC(=O)C2CCCN(S(=O)(=O)c3cccnc3)C2)c(C)c1` (configuration not stated) was -9.5%. The value for `Cc1c(NC(=O)c2ccc(=O)oc2)c(=O)n(-c2ccccc2)n1C` was -10.4%; that for `O=C(c1ccco1)N1CCN(c2nc(C(F)(F)F)nc3c2nnn3Cc2ccccc2)CC1` was -16.9%.

As for `CC(C)(C)OC(=O)N[C@@H](Cc1ccccc1)c1nnc(S(=O)(=O)Cc2cccc(F)c2)o1`, the cytotoxicity was -21.9%. In the case of `CCCn1nc(NC(=O)c2cccs2)c2cc3cc(OC)ccc3nc21`, the cytotoxicity is -25.3%. The value for `O=C(c1ccco1)N1c2ccccc2Sc2ccccc21` was 4.1%; that for `COc1cc(CC(=O)Oc2ccc3c(c2)OCO3)cc(OC)c1OC` was 27.3%; that for `O=C(CCCn1c(=S)[nH]c2cc3c(cc2c1=O)OCO3)N1CCN(c2ccccc2)CC1` was -7.8%. For `COc1ccc(-c2csc(N3CCOCC3)n2)cc1OC` the value was 2.9%. The value for `CCCCCC(=O)O[C@]1(C(C)=O)CC[C@H]2[C@@H]3CCC4=CC(=O)CC[C@]4(C)[C@H]3CC[C@@]21C` was 118% (active); that for `CC(C)N1C(=O)C2C(C(=O)NC3CCCCC3)C3C=CC2(O3)C1C(=O)NC1CCCCC1` (configuration not stated) was 13.7%; that for `CC(C)Cn1c(N)c(C(=O)NCCN2CCOCC2)c2nc3ccccc3nc21` was -5.3%.

`CC(C)Sc1ncnc2c1oc1ccccc12`: the cytotoxicity is -7.4%.

With `Cc1csc(NC(=O)c2sc3nc(-c4cccs4)ccc3c2N)n1`, the cytotoxicity is 72.2% (active). The value for `CCOC(=O)CSC1=C(C#N)C(c2ccc3c(c2)OCO3)CC(=O)N1` (configuration not stated) was 27.9%; that for `O=C(CN(C1CCCCC1)S(=O)(=O)c1ccccc1)NCc1cccnc1` was 73.1% (active). As to `CCCCNc1cc(C)nc(NCc2ccccc2)n1`, the cytotoxicity is 82.9% (active). For the molecule `CCN(CC)c1ccc2cc(NC(=O)CCC(=O)O)c(=O)oc2c1`, the cytotoxicity is 15.5%. The value for `O=c1[nH]c(NCCCO)nc2c1C1(CCCC1)Cc1ccccc1-2` was 26.4%; that for `CC(=O)Nc1cccc(NC(=O)CSc2ncc(-c3ccc(Cl)cc3)n2Cc2ccco2)c1` was 83.5% (active); that for `COc1ccc(N(CC(=O)Nc2cc(C)ccc2OC)S(=O)(=O)c2c(C)noc2C)cc1` was 9.5%. Consider `CCOc1c(Br)cc(CNc2ncn[nH]2)cc1OC`, for which the cytotoxicity was 2.8%. For `CCN1CCN(c2ncc(C(=O)Nc3ccccc3C(=O)OC)c3ccccc23)CC1` the value was 40.3%.

As for `CCC(C)(C)NC(=O)C(c1cccn1C)N(C(=O)Cn1nnc2ccccc21)c1ccc(OC)cc1` (configuration not stated), the cytotoxicity is 41.6%. For `Cc1cc(C)c(C#N)c(Nc2ccc3c(c2)OCCO3)n1` the value was 11.2%. The value for `CC(C)(C)NC(=O)CSc1nsc(SCC(=O)NC(C)(C)C)c1C#N` was 11.8%. With `CN1CC2=Cc3ccccc3OC23Oc2ccccc2C=C3C1`, the cytotoxicity was 60.6% (active).

With `COc1cc(C2=NOC(C(=O)NCc3ccc(F)cc3)C2)cc(OC)c1OC` (configuration not stated), the cytotoxicity is 55.1% (active). The value for `COc1cc2[nH]c(=O)n(CCCCCC(=O)NCCCN3CCC(C)CC3)c(=O)c2cc1OC` was -6.7%; that for `O=C(Nc1ccc(CN2CCCCC2)cc1)c1ccc(Br)o1` was -24.8%. For `CCCC(N)CCCCCC(=O)O` (configuration not stated) the value was 4.3%. For `CCCOc1ccccc1C1CC(=O)NC2=C1C(=O)CCC2` (configuration not stated) the value was 36.3%.

Consider `CCCc1ccc(OCC(=O)O)cc1`, for which the cytotoxicity is 2.3%. For `ONC(=Nc1ccccc1)C(=Nc1ccccc1)NO` the value was -6.3%; for `COc1ccc(Br)cc1CNc1ccc(O)cc1`, 50% (active); for `Cc1nc(NCCCN2CCOCC2)c2oc3ccccc3c2n1`, 6.7%.

As to `CCN(CC(=O)N1CCOCC1)S(=O)(=O)c1ccc(C)cc1`, the cytotoxicity was -7.2%.

As for `COCCCNC(=O)CCn1c(=O)c2ccccc2n(CC(=O)Nc2ccccc2C)c1=O`, the cytotoxicity was 1.7%. Regarding `Cc1ccc(-c2nc(-c3ccccc3)no2)c(Cl)c1`, the cytotoxicity is -2.7%. The value for `COCCn1c(C)cc(C(=O)CSc2nnc(-c3cccnc3)n2-c2ccccc2F)c1C` was -8%.

For `O=C(CN(C1CCCCC1)S(=O)(=O)c1ccc(F)cc1)NC1CC1`, the cytotoxicity was -2.7%. In the case of `CCCC(=O)N1CCN(S(=O)(=O)c2cc(Cl)ccc2OC)CC1`, the cytotoxicity is -3.6%.

Regarding `COc1cc(-c2nnc3sc(-c4ccncc4)nn23)cc(OC)c1OC`, the cytotoxicity is -1.5%. The value for `CCc1nnc(NC(=O)c2ccc(S(=O)(=O)N3CCCCC3C)cc2)s1` (configuration not stated) was -7.7%; that for `CCn1c(N)c(C(=O)NCc2ccco2)sc1=S` was -5.3%; that for `CCCCn1nnnc1NCc1cccc(OC)c1OC` was 12.8%. `O=C1CSC(c2ccco2)N1` (configuration not stated): the cytotoxicity is -1.3%. The value for `CC1(C)Nc2ccc(O)cc2-c2c1ssc2=S` was 87.7% (active). The value for `O=C(Cc1coc2ccc3ccccc3c12)N1CCN(c2ncccn2)CC1` was 0.6%; that for `CCN(Cc1ccccc1)Cc1c(F)cccc1F` was -14.3%; that for `CCc1nnc(NC(=O)c2ccc(NS(=O)(=O)c3ccccc3)cc2)s1` was -18.3%. Turning to `Cc1c(C(=O)OCC2CCCO2)[nH]c2c1C(=O)CC(c1ccco1)C2` (configuration not stated), the cytotoxicity is 53.3% (active). Consider `Cc1ccc2[nH]c3c(c2c1)CN(C(=O)CN1CCN(c2ccccc2F)CC1)CC3`, for which the cytotoxicity is 22.5%.

On to `Cc1c(NC(=O)COC(=O)C2CC3C=CC2C3)c(=O)n(-c2ccccc2)n1C` (configuration not stated), for which the cytotoxicity was -2.3%. For `NC(=O)C1CCN(c2ncnc3c2c(-c2ccccc2)cn3-c2ccccc2)CC1` the value was -9%; for `c1cn2cc(CN3CCOCC3)nc2s1`, -3.4%. The value for `CCOc1ccccc1N1CCN(c2nc(N)c(C#N)c(CC#N)c2C#N)CC1` was -11.4%; that for `Cn1nnc2cc(C(=O)NC(C)(C)C)ccc21` was 3.4%; that for `N=c1c(C(=O)NCc2ccccc2)cc2c(=O)n3ccccc3nc2n1Cc1ccco1` was 38.6%.

As to `O=C(NCC1CCCO1)c1csc2c1CCCCC2` (configuration not stated), the cytotoxicity was -11.1%. As to `O=C(COn1nnc2ccc(Cl)cc21)NCc1ccccc1`, the cytotoxicity was 3.7%.

On to `Cc1ccc(-c2noc(CN(C(=O)CCN3C(=O)c4ccccc4C3=O)C(C)C)n2)cc1`, for which the cytotoxicity was -8.2%. For the molecule `CCSC1=C(C#N)C2(CCCCC2)C(C#N)=C(N)N1`, the cytotoxicity was 1.2%.
